Here are results for 40 sequences from paper PMC13541613, “GHT-SELEX demonstrates unexpectedly high intrinsic sequence specificity and complex DNA binding of many human transcription factors”.

ZNF721 full-length, sequence (Q8TF20 other isoform, or with tags, fused parts or gaps): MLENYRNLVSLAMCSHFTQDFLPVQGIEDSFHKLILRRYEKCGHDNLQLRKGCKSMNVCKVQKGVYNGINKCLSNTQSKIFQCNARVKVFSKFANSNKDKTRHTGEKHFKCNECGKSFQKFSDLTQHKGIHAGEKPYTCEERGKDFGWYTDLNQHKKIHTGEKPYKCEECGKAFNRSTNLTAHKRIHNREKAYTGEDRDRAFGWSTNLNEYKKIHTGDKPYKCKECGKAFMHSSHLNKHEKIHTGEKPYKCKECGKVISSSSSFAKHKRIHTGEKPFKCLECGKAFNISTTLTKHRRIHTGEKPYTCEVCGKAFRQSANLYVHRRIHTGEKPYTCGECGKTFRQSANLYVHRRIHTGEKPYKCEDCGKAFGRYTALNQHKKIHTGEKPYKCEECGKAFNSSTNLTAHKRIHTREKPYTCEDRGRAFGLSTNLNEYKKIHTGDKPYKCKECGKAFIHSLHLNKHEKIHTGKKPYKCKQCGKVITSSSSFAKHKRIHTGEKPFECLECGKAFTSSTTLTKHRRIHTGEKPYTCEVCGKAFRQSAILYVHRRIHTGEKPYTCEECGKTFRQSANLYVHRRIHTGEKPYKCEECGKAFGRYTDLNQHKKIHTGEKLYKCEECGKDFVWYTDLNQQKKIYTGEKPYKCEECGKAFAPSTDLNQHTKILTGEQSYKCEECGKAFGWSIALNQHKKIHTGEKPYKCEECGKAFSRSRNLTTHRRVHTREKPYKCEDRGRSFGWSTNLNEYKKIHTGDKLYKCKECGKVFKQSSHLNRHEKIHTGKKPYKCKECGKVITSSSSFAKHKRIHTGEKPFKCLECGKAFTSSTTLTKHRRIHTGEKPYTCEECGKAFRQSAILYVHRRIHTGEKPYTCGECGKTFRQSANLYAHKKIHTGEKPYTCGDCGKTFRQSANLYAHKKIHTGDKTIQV

For one test, the target named is ZNF721 full-length (Homo sapiens, UniProt Q8TF20-2 1-923). In words: HT-SELEX; 20 mM HEPES pH 7, 140 mM KCl, 5 mM NaCl, 1 mM K2HPO4, 2 mM MgSO4, 100 uM EGTA, ZnSO4, 0.1% Tween20; room temperature, 1 h; high values mean tight binding. The following applies: protein: ivt; tags: eGFP (N-terminal); dsDNA, one strand shown. Put shortly:
(§1)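 Bead-immobilised tagged transcription factor (full-length or DNA-binding-domain fragment), made in HEK293 lysate or cell-free extract, was incubated with a randomized 40-base DNA library. Binding was for 1 h at room temperature in HEPES/KCl low-stringency buffer with Tween20. After washing and heat elution, bound DNA was PCR-amplified over successive cycles and Illumina-sequenced (~3 million 60 bp reads per sample). Binding signal is a relative k-mer count in selected reads; higher means tighter binding.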
The sequence TAAAAAAGCA showed a binding signal of 0.179 relative 10-mer count.
The same measure, in the same setting: the figure for CCCACGACCC is 0.107 relative 10-mer count; for CCGCCCACCC it is 0.268 relative 10-mer count; for CTCCTCCCCC it is 0.119 relative 10-mer count.
On the same count and under the same terms, the figure for CACACCCCAC is 0.123 relative 10-mer count.
The same measure, in the same setting: for CCCCCCCCAA the value was 0.109 relative 10-mer count.
In turn, CAGAAAAAAG came in with a binding signal of 0.147 relative 10-mer count.
On the same count and under the same terms, for CCCCGACCAC the value was 0.111 relative 10-mer count; for CCCCCACCCC, 0.44 relative 10-mer count; for CACCACCACC, 0.19 relative 10-mer count.
The same measure, in the same setting: for AAACAGCGTA the value was 0.378 relative 10-mer count.
Same read-out and setting: the figure for CCCCAACACC is 0.114 relative 10-mer count.
In turn, AGGTGGTGGG gave a binding signal of 0.113 relative 10-mer count.
Still for that read-out and setting: for AAAAAAGAGT the value was 0.101 relative 10-mer count; for CCCTCCCCCC, 0.342 relative 10-mer count; for GTGGTGGGGA, 0.14 relative 10-mer count.
GGGAGGGGGA: the binding signal came out at 0.161 relative 10-mer count.
On to AACAGCATGA, for which the binding signal was 0.198 relative 10-mer count.
On the same count and under the same terms, the figure for CCCTCTCCCC is 0.11 relative 10-mer count.
The same measure, in the same setting: for AAAAAAAGGT the value was 0.117 relative 10-mer count; for AAAAAAAGAG, 0.126 relative 10-mer count.
Same read-out and setting: for CCAACCACCC the value was 0.175 relative 10-mer count; for CACCATCCCC, 0.118 relative 10-mer count; for CCCGCCGCCC, 0.194 relative 10-mer count.
As for ACCCACCCCG, the binding signal came to 0.133 relative 10-mer count.
The sequence AAAAAAAGCG returned a binding signal of 0.217 relative 10-mer count.
The same measure, in the same setting: for CCCAAAAAAA the value was 0.149 relative 10-mer count; for CCCCCGACCC, 0.181 relative 10-mer count; for ACCCACCACC, 0.214 relative 10-mer count.
The same measure, in the same setting: the figure for CCGCCCCCTC is 0.128 relative 10-mer count; for AAAGCAGGGT it is 0.272 relative 10-mer count; for ACCACCCACC it is 0.242 relative 10-mer count.
The same measure, in the same setting: the figure for ACCCCCTCCC is 0.158 relative 10-mer count; for ACCACCCCCC it is 0.211 relative 10-mer count.
As to ACGAAAAAAG, the binding signal is 0.126 relative 10-mer count.
Consider CCAAAAAAAG, for which the binding signal is 0.124 relative 10-mer count.
The same measure, in the same setting: the figure for AAAAAAAGCA is 0.612 relative 10-mer count; for CACCGCCACC it is 0.117 relative 10-mer count.
On the same count and under the same terms, the figure for GCCACCCACC is 0.147 relative 10-mer count; for CGCTTCTTTC it is 0.12 relative 10-mer count.

The target in a further test is ZNF721 DBD1 (Homo sapiens, UniProt Q8TF20-2 29-461). The test is described as above. The following applies: protein: ivt; tags: eGFP (N-terminal); dsDNA, one strand shown. Put shortly: as §1
ZNF721 DBD1, sequence (Q8TF20 17-449): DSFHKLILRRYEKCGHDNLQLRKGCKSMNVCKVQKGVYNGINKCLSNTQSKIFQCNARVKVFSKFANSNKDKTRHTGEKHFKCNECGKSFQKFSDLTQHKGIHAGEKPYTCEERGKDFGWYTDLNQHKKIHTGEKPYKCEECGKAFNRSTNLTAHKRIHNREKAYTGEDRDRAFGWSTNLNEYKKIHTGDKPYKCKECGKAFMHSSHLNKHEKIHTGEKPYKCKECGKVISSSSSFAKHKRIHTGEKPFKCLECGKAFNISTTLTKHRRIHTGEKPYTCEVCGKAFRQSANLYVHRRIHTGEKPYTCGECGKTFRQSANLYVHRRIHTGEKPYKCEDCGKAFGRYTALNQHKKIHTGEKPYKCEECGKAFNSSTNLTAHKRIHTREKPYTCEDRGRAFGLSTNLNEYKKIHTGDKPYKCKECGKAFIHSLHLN
As to TAAAAAAGCA, the binding signal came to 0.00816 relative 10-mer count.
The same measure, in the same setting: the figure for CCCACGACCC is 0.00564 relative 10-mer count; for CCGCCCACCC it is 0.0089 relative 10-mer count; for CTCCTCCCCC it is 0.00633 relative 10-mer count.
In turn, CACACCCCAC showed a binding signal of 0.00394 relative 10-mer count.
On the same count and under the same terms, for CCCCCCCCAA the value was 0.00316 relative 10-mer count; for CAGAAAAAAG, 0.0308 relative 10-mer count; for CCCCGACCAC, 0.00422 relative 10-mer count.
The same measure, in the same setting: for CCCCCACCCC the value was 0.0205 relative 10-mer count; for CACCACCACC, 0.0072 relative 10-mer count.
Take AAACAGCGTA: the binding signal stood at 0.00115 relative 10-mer count.
Same read-out and setting: the figure for CCCCAACACC is 0.00417 relative 10-mer count; for AGGTGGTGGG it is 0.00601 relative 10-mer count.
Still for that read-out and setting: for AAAAAAGAGT the value was 0.00665 relative 10-mer count.
On to CCCTCCCCCC, for which the binding signal was 0.0158 relative 10-mer count.
On to GTGGTGGGGA, for which the binding signal was found to be 0.00674 relative 10-mer count.
As to GGGAGGGGGA, the binding signal came to 0.00752 relative 10-mer count.
The same measure, in the same setting: the figure for AACAGCATGA is 0.00188 relative 10-mer count; for CCCTCTCCCC it is 0.00564 relative 10-mer count; for AAAAAAAGGT it is 0.00583 relative 10-mer count.
Same read-out and setting: the figure for AAAAAAAGAG is 0.00949 relative 10-mer count; for CCAACCACCC it is 0.00624 relative 10-mer count.
On the same count and under the same terms, for CACCATCCCC the value was 0.00468 relative 10-mer count.
Consider CCCGCCGCCC, for which the binding signal stood at 0.00532 relative 10-mer count.
Still for that read-out and setting: for ACCCACCCCG the value was 0.00491 relative 10-mer count; for AAAAAAAGCG, 0.0356 relative 10-mer count; for CCCAAAAAAA, 0.0067 relative 10-mer count.
On the same count and under the same terms, the figure for CCCCCGACCC is 0.00587 relative 10-mer count.
Still for that read-out and setting: the figure for ACCCACCACC is 0.0104 relative 10-mer count.
CCGCCCCCTC had a binding signal of 0.00573 relative 10-mer count.
On the same count and under the same terms, for AAAGCAGGGT the value was 0.00115 relative 10-mer count.
As to ACCACCCACC, the binding signal came to 0.00945 relative 10-mer count.
Same read-out and setting: for ACCCCCTCCC the value was 0.00807 relative 10-mer count; for ACCACCCCCC, 0.00771 relative 10-mer count.
The same measure, in the same setting: the figure for ACGAAAAAAG is 0.0251 relative 10-mer count.
Sequence CCAAAAAAAG registered a binding signal of 0.00812 relative 10-mer count.
Turning to AAAAAAAGCA, the binding signal came out at 0.037 relative 10-mer count.
The same measure, in the same setting: the figure for CACCGCCACC is 0.00339 relative 10-mer count; for GCCACCCACC it is 0.00605 relative 10-mer count; for CGCTTCTTTC it is 0.081 relative 10-mer count.
